From PubChem
An excerpt weighted towards active compounds, which were near 5.4% of everything screened.
HPGD inh – blocks human HPGD enzyme activity; 150,000 tested, 4.3% active; purified HPGD, NADH fluorescence kinetic, PGE2 substrate; Potency, µM, inactives show top-dose activity change, negative = inhibition, actives largely listed as inhibitors; P15428; active = well fitted inhibition curve with a large enough effect, not every such curve was filed as active; inconclusive = small, poorly fitted or top-dose-only effect, or another doubt; inactive = no such curve, though single readings can be large or run the other way; also: potency is read from the fitted curve at half-maximal effect
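20 nM HPGD preincubated 15 min at room temperature with compound in 50 mM Tris-HCl pH 8, 0.01% Tween 20. Started with 1 mM NAD+ and 30 uM prostaglandin E2; NADH fluorescence (360/450 nm) read 5 times over 30-s intervals, last minus first.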
IMPase Li inh – IMPase inhibition in cells with lithium potentiation. CHO-M1 cells, IP1 TR-FRET (IP-One), carbachol + lithium. AID 1457. 210,000 tested, 0.35% active. Potency, µM (top dose mostly 59.4 µM), inactives show at the highest dose activity, negative = IMPase inhibition, most hits filed as inhibitors;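 also: IP1 builds up when IMPase is blocked and the TR-FRET signal falls; potency is read from the fitted curve at half-maximal effect; plate controls were basal vehicle for no effect and high inhibitor control for full effect; nearly all actives have a fitted effect of over 50% in size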
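Readout is a homogeneous TR-FRET IP1 immunoassay (Ex 320, Em 665 and 620), where raised cytosolic IP1 lowers signal. Cells were CHO-M1 treated 30 min at 37C with test compounds plus a little lithium; AC50 values came from Hill-equation fitting.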
PNC assembly inh – perinucleolar compartment assembly inhibition. PC3M PTB-GFP, PNC prevalence imaging, 16 h; stronger effect = lower value. activity change (PNC), negative = inhibition, % at 10 µM. 140,000 tested, 3.1% active. AID 2417;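 active = readout at or below -70, meaning at least 70% loss of cells showing the perinucleolar compartment, a nuclear body marking cancer cells; inconclusive = readout between -30 and a set limit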;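 also: plate controls were DMSO wells for no effect and camptothecin positive control wells for full effect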
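Read-out is percentage of cells bearing a perinucleolar compartment, from automated 20x imaging of fixed, Hoechst-stained PC3M PTB-GFP cells. Cells were seeded 4 h, then exposed 16 h to compound (23 nl of library stock) in duplicate plates.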
ALOX15B inhib – 15-hLO-2 (ALOX15B) enzyme inhibition | O15296 | purified 15hLO-2, xylenol orange hydroperoxide absorbance | Potency, µM (highest dose often 57.1 µM), for the others: at the highest dose activity change, negative = inhibition, usual class: inhibitors | 110,000 tested, 0.56% active | AID 881; also: potency is read from the fitted curve at half-maximal effect; nearly all actives have a fitted effect of over 60% in size
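Screening format was qHTS against 50 nM purified 15hLO-2 in Hepes pH 7.5 with detergent. Activity follows hydroperoxide formation from 45 uM arachidonic acid, measured as 573:405 nm absorbance ratio of the ferric-xylenol orange complex.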
IMPase inh – cell-permeable inhibitors of inositol monophosphatase (IMPase) | inhibition (IP1 accumulation), % at 46.1 µM | 120,000 tested, under 10 active | CHO-M1 cells, IP1 accumulation, HTRF TR-FRET ratio | P97697; active = well fitted curve in the direction sought with a large enough effect in the signal ratio, not every such curve was filed as active; inconclusive = small, poorly fitted or top-dose-only effect, or a change in a side signal; inactive = no such curve, though single readings can be large or run the other way; the % refers to the signal ratio;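 also: cells stimulated with carbachol in lithium chloride buffer; plate controls were DMSO basal wells for no effect and reference inhibitor wells for full effect; higher means more IMPase inhibition seen as more IP1 and lower FRET ratio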
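CHO-M1, 2000 cells/well, cultured 16–30 h; cpd up to 46 uM; carbachol (50 uM solution, stimulation buffer w/ 50 mM LiCl, pH 7.4), 30 min 37C; IP-One TR-FRET, 10 min RT; Ex 320/Em 665, 620; Hill-fit AC50.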
12-hLO inh – inhibitors of human 12-lipoxygenase (ALOX12). purified 12-hLO, xylenol orange hydroperoxide absorbance. 150,000 tested, 0.12% active. P18054. Potency, µM (highest dose often 57.1 µM), for inactives: at the highest dose activity change, negative = inhibition, usual class: inhibitors; also: potency is read from the fitted curve at half-maximal effect; nearly all actives have a fitted effect of over 55% in size
Target sequence (P18054 whole entry, looked up): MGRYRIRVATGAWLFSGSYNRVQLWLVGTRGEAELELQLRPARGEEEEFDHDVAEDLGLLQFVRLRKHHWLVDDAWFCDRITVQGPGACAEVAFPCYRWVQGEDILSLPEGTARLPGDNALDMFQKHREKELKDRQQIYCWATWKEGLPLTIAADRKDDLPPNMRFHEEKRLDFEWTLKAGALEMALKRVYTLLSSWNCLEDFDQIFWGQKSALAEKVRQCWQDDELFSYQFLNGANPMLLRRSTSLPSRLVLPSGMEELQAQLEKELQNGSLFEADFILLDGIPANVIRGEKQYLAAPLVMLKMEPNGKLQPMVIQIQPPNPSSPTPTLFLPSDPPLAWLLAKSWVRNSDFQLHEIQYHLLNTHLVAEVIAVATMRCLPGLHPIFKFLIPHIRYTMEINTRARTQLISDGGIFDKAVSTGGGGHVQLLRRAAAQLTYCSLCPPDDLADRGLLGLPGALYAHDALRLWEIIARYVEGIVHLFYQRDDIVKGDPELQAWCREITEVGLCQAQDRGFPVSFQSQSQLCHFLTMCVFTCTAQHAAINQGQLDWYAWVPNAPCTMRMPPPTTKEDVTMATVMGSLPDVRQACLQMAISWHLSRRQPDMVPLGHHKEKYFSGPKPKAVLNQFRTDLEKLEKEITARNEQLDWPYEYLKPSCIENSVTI
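Hydroperoxide output read as Fe(III)-xylenol orange absorbance, 573-to-405 nm ratio, after 30 min reaction with 40 uM arachidonic acid. Enzyme: 150 nM purified human 12hLO, 15 min compound preincubation; 25 mM Hepes pH 7.0, room temperature.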
* hit, by the source's call; ? = inconclusive; / = no result shown; ! = not active in a repeat; [ ] = dose if it differs, or a comment. Unless noted, calls follow the shape of the dose curve; as a rule, active = well fitted curve in the direction sought with a large enough effect; inconclusive = small, poorly fitted or top-dose-only effect, or another doubt; inactive = no such curve, though single readings can be large; an effect the other way counts as inactive or inconclusive. Unless noted, % is scaled to controls: 0 for no effect and ±100 for the full control effect.

SMILES	HPGD inh	IMPase Li inh	PNC assembly inh	ALOX15B inhib	IMPase inh	12-hLO inh
c1ccc(CNc2ncncc2-c2ccoc2)cc1	/	-3%	/	-4%	/	/
COc1ccc(CC/C(C)=N\NC(N)=O)cc1	9%	-4%	-105*	/	/	3%
CCNc1ncc2nc(-c3ccc(Cl)cc3)c(=O)n(CCC#N)c2n1	/	?	/	-5%	/	/
CCn1c(=O)c(C(=O)NCCc2ccccc2)c(O)c2ccccc21	-9%	26%[38.3 µM]	?	4%	-2	-5%
Cc1noc(C)c1-c1cncnc1NCc1ccccc1	/	8%	/	10%	/	/
COc1cc(N=c2ssnc2Cl)cc(OC)c1OC	2.2µM*	6%[38.3 µM]	?	25µM*	0	?
CCOC(=O)c1ccc(Nc2cc(C)nc3ncnn23)cc1	-24%	-10%[38.3 µM]	?	2%	14	1%
Cc1nc2cnc(N3CCN(C)CC3)nc2n(C2CC2)c1=O	/	-25%	/	29%	/	/
C=CCC1(NC(C)c2ccccc2)CCCCC1 (centres undefined)	-7%	2%	-113*	/	/	-4%
Cc1noc(NS(=O)(=O)c2ccc(NC(=O)COc3ccc(Cl)cc3Cl)cc2)c1C	16µM*	16%[38.3 µM]	23	-5%	23	-21%
COc1ccc(CN[C@H](C)C(=O)O)cc1	4%	0%	/	-10%[11.4 µM]	/	-4%[11.4 µM]
Cc1cc(C(=S)N2CCOCC2)c(C)n1-c1ccc(Cl)cc1	28µM*	16%	7	/	/	-10%
COc1cc(-c2c(C#N)c(N)nc(SCc3ccncc3)c2C#N)cc(OC)c1OC	13µM*	5%[38.3 µM]	?	18%	?	-3%
Cc1nn(-c2ccccc2)c(N)c1Sc1cccc([N+](=O)[O-])c1	25µM*	12%	5	/	/	-1%
O=C(CCc1ccc(O)cc1)c1c(O)cc(O)cc1O[C@H]1OC(CO)C(O)C(O)C1O (some centres undefined)	25µM*	-5%	/	4%	/	-4%
COc1ccc(NC(=O)CSc2nc3ccccc3c(=O)n2CCNC(C)=O)cc1	-1%	6%[38.3 µM]	14	1%	1	-3%
CCOc1ccc(Oc2nc(NCC(C)C)nc(N3CCOCC3)n2)nn1	/	/	/	/	1	/
CC(C)C(c1nnnn1C1CCCC1)N1CCCc2ccccc21 (centres undefined)	-17%	14%	-100*	/	-6	-1%
COc1ccc2c(c1)C(=O)[C@H](OC(=O)NS(=O)(=O)c1ccc(F)cc1)[C@@H](c1ccc(OC)c(Br)c1)O2	-13%	19%	/	/	/	/
NC(=O)c1ccc(-c2nc(-c3ccc4c(c3)OCO4)c(-c3ccccn3)[nH]2)cc1	?	2.5µM*!	/	21%	-29	-1%
COc1ccc(OC)c(N(CC(=O)Nc2cccnc2)S(C)(=O)=O)c1	-2%	16%[38.3 µM]	18	3%	-3	0%
Cc1cccc(N2CCN(Cc3nnc(-c4ccccc4C)o3)CC2C)c1 (centres undefined)	/	/	/	/	7	/
Cc1ccccc1CNC1CCCCC1	3%	-1%	?	/	/	-2%
Cc1ccc(/C=C2\CCCC3=C2NC(=S)NC3c2ccc(C)cc2)cc1 (centres undefined)	32µM*	1%	-22	/	/	?
CCOP(=O)(OCC)C(C#N)=C1SCN(c2ccc(Cl)cc2)CS1	20µM*	3%	-20	-8%	21	-1%
SMILES	HPGD inh	IMPase Li inh	PNC assembly inh	ALOX15B inhib	IMPase inh	12-hLO inh
C#CCNC(=O)C1CCN(c2ccc(S(=O)(=O)N3CCOCC3)cc2Cl)CC1	/	9%	/	/	/	/
CSc1nc(C)cc(-n2cc(F)c(=O)[nH]c2=O)n1	14µM*	-2%[38.3 µM]	31	0%	5	0%
Cc1scc(-c2n[nH]c(=S)n2Cc2ccccc2)c1C	?	5%	-28	/	/	-1%
CN1/C(=C\C(=O)c2cccc(S(=O)(=O)N3CCCCC3)c2)C(C)(C)c2ccccc21	-30%	3%	-88*	/	/	-1%
C/C(CC(=O)NCc1ccco1)=N\NC(=O)C(c1ccccc1)c1ccccc1	-5%	11%[38.3 µM]	?	1%	4	4%
Cc1nc(SCC(=O)Nc2ccccc2)c2oc3ccccc3c2n1	/	/	?	-12%	-5	-2%
c1ccc(Nc2nc(-c3ccoc3)nc3ccccc23)cc1	/	-1%	/	12%	/	/
CC(C)n1cc(/C=C2/SC(=O)N(CC(=O)N3CCCC3)C2=O)c2ccccc21	-5%	11%[38.3 µM]	?	0%	-2	4%
CC(C)c1cc(N2CCC(=O)NC2=O)cc(C(=O)O)c1O	?	-8%	-114*	/	/	-2%
CCN(CC)c1ccc(SS(=O)(=O)O)cc1	8.9µM*	-35%[38.3 µM]	0	?	4	-10%
